# A selection: hits, their analogues and other compounds. The true share with any hit is near 3.9%.
# ALR H2O2 inh – human ALR oxidase inhibition via reduced H2O2. purified ALR, DTT oxidation, H2O2 HRP-luminol luminescence. P55789. inhibition, % (test concentration not listed). 290,000 compounds, 3.8% hits. AID 485317;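 active means mean replicate inhibition above about 79%, with every replicate also reaching it, limit read from the data; inconclusive means only one of the two criteria met; inactive means mean below limit and not every replicate reaching it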
# Target sequence (P55789 whole entry, looked up): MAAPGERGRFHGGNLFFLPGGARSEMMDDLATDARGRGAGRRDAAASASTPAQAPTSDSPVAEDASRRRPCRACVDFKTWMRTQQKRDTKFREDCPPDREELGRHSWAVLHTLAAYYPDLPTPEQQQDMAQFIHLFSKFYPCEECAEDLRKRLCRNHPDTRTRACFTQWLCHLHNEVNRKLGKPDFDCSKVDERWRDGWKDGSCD
# NTR1 ag – activates human neurotensin receptor 1; 330,000 compounds, 0.17% hits; P30989; activation, % at 20 µM; NTR1-U2OS beta-arrestin-GFP spot imaging, agonist mode;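 active means activation at or above 40% of the spot to cytoplasm intensity ratio, with at least 20 cells analyzed; inconclusive means wells under 20 cells, flagged as cytotoxic or low count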;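 further: 0% = DMSO without peptide and 100% = 100 nM NTR1 peptide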
# Cardio protect – modulators protecting cardiomyocytes from myocardial damage; protection from H2O2 cell death, % at 20 µM; AID 588492; 360,000 compounds, 0.63% hits; H9c2 cardiomyocytes, H2O2 injury protection, ATPLite, 2 h;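 active means compounds giving at least 50% protection of heart cells from peroxide-induced death in the single-dose screen, raw or plate-pattern-corrected value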;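 further: 0% = DMSO wells with peroxide and 100% = DMSO wells without peroxide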
# UBC9 SUMO inh – inhibitors of human SUMOylation (UBC9) | AID 2006 | 290,000 compounds, 0.36% hits | P63279 | inhibition, % at 35 µM | HTRF SUMOylation assay, SAE1/SAE2 + UBC9, in vitro; in the data active means inhibition above about 50%, passing the limit was not always enough; inconclusive means no clear call, values can overlap the other calls
# Target sequence (P63279 whole entry, looked up): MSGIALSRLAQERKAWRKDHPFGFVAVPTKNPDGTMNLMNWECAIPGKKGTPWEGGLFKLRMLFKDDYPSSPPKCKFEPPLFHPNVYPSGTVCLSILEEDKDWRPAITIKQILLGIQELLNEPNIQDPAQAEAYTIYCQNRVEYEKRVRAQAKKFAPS
# * = called active by the depositor; u = inconclusive; x = no result shown.
SMILES,ALR H2O2 inh,NTR1 ag,Cardio protect,UBC9 SUMO inh
CSCCC(=O)Nc1nc(-c2ccccn2)cs1,x,x,37,8
O=C(C1CCCC1)N1CCN=C1SCc1cccc([N+](=O)[O-])c1,99*,3,0,8
CC(=O)C[C@H](O)CC(=O)[C@H]1OC(=O)CCCCCCc2ccccc21,x,2,14,x
CC(=O)c1cccc(-c2cnc3c(NC=O)cc(-c4ccc(F)cc4)cn23)c1,x,x,61*,x
O=S(=O)(NC1CCCCC1Nc1ccccc1)c1ccccc1 (stereo not given),99*,0,1,-5
Cc1ccc(/C=N/n2c(-c3cccc(Cl)c3)n[nH]c2=S)o1,38,0,-2,1
CC(C)(C)OC(=O)NCCCCCNC(=O)c1[nH]cnc1C(=O)Nc1cc(Br)ccc1F,x,x,64*,x
COc1cc(C(=O)NCCCNc2nc3cc(C)cc(C)c3cc2C#N)cc(OC)c1OC,-3,-1,81*,4
Cc1cc(-c2ccccc2)nc(N/N=C/c2ccccc2)n1,-1,3,-11,13
Cn1c(=S)[nH]c2ccccc21,84*,0,-4,28
CCOC(=O)N1CCC(N2C(=O)c3ccccc3C2Nc2ccc(C)cc2)CC1 (stereo not given),99*,5,19,12
Nc1ccc2nc(N)sc2c1,x,x,5,x
CC1(C)CC(=O)C2=C(C1)Nc1ccccc1NC2c1nc2ccccc2[nH]1 (stereo not given),98*,-3,10,11
CC(C)/C(=N\NS(=O)(=O)c1ccc(Br)cc1)c1cccs1,80*,1,-11,-11
O=C(O)c1cnc(-c2ccccc2)nc1Sc1cccc(Cl)c1,96*,2,-8,22
CCN(CC)c1ccc(NC(=O)c2cccnc2)c(C)c1,96*,0,2,-16
Cn1ccnc1SCC(=O)Nc1ccc2ccccc2c1,11,-1,7,17
CCC(=O)N1CCN=C1SCc1cc(C)ccc1C,u,-1,3,4
O=C(CSCc1ccccc1F)NCc1ccccc1,27,-1,-1,11
Cc1cc(NC(=O)CSc2cn(CC(=O)N(C(C)C)C(C)C)c3ccccc23)no1,98*,2,-1,x
Cc1ccc(Sc2nc(-c3ccccc3)nnc2C(F)(F)F)cc1,98*,36,0,11
O=C(Nc1ccccc1N1CCCC1)c1cccc(F)c1,99*,-1,3,4
O=C(O)C1Nc2c(cccc2C(F)(F)F)C2C=CCC12 (stereo not given),-29,x,x,23
OC1CCN(Cc2cccc(Oc3ccccc3)c2)CC1,98*,-4,6,4
Cc1c(C(=O)NCc2ccc(Cl)c(Cl)c2)sc(=O)n1Cc1ccc(S(=O)(=O)N(C)C)cc1,x,x,-6,x
SMILES,ALR H2O2 inh,NTR1 ag,Cardio protect,UBC9 SUMO inh
Oc1ccc(-c2nc(-c3ccc(O)c(O)c3)cs2)cc1,99*,0,53*,-2
NC(=O)c1nsc(C(=O)N(c2ccccc2F)C(C(=O)NCc2ccc(F)cc2)c2ccc(O)cc2)c1N (stereo not given),3,6,52*,-8
Cc1nn(-c2ccccc2)c(C)c1-c1cc(C(=O)N/N=C/c2cccnc2)[nH]n1,-2,4,x,6
CCCCn1c(NC(=O)c2ccc(F)cc2)c(C#N)c2nc3ccccc3nc21,38,-1,x,x
CC1CCN(CCCn2c(=S)[nH]c3ccc(N4CCOCC4)cc3c2=O)CC1,85*,2,4,56*
CCCC(=O)OCCNc1cc(SCc2ccco2)c2nonc2c1[N+](=O)[O-],-5,8,14,90*
Cc1ccc(NC(=O)c2nc[nH]c2C(=O)NCCCCCNC(=O)OC(C)(C)C)cc1,-5,10,55*,x
CC(C)(C)c1ccc(N2C(=N)SCC2=O)cc1,-4,2,-4,5
COc1ccc(-n2c(SCC(=O)N3CCCCC3)nc3ccccc3c2=O)cc1,x,4,0,-10
S=C(NCCc1ccccn1)Nc1cccc(Cl)c1,97*,-2,-1,-4
Cc1ccc(CNS(=O)(=O)c2c(C(=O)N3CCCCC3)c(C)n(C)c2C)cc1,4,0,0,0
Cc1cccc(NC(=O)CSc2nccn2C)c1,100*,0,14,x
CCc1nc(SCC(=O)N2c3ccccc3Sc3ccccc32)c2ccccc2n1,-10,7,-2,-20
Brc1ccc(-c2nc3ncccn3c2NC2CCCCC2)o1,99*,8,-1,29
CC(C)(Cc1ccc(O)cc1)NC(=O)CC(=O)N/N=C/c1ccc(Cl)cc1,16,1,-2,2
CCN(CC)S(=O)(=O)c1cccc(NC(=O)COc2ccc(F)cc2Br)c1,x,4,-25,-28
Cc1cccc(C(=O)NNC(=O)c2ccc(Cl)cc2)c1O,4,1,7,1
O=C(NCc1ccccc1)c1cc(C2CCCCN2C(=O)c2cccs2)on1 (stereo not given),x,x,1,x
S=c1[nH]cc(-c2ccccc2)[nH]1,99*,0,-4,24
O=[N+]([O-])c1cccc(-c2ccc(C(=S)N3CCOCC3)o2)c1,-4,-1,0,10
Cc1cc2c(ncn2Cc2ccccc2)c(N)c1C,93*,-1,-5,-11
Cc1cc(-c2nnc(SCC(=O)Nc3nc(-c4ccccc4)cs3)o2)no1,99*,0,-2,-1
CN(C)c1ccc(/C(=N\O)C(F)(F)F)cc1,98*,2,-9,0
S=C(Nc1ccc(Cl)cc1)c1nc2ccccc2s1,-6,0,-7,-27
Cc1cccc(N2CCN(C(=O)C3CCN(S(=O)(=O)c4c(C)noc4C)CC3)CC2C)c1 (stereo not given),98*,1,0,3
Cc1ccc2nc(-c3cc(N)cc(N)c3)oc2c1,-3,5,-37,-12
O=C1CSC(c2cccnc2)N1CC1CC1 (stereo not given),x,-1,-1,-8
C=CCOc1cccc(/C=C\c2nc(O)c([N+](=O)[O-])c(=O)[nH]2)c1,74,-2,2,36
Cc1cc(NNC(=O)Nc2cccc(Cl)c2)nc2c1c(C)nn2C,-7,4,x,-6

# Screening results: PubChem BioAssay, several laboratories
